Test results published in PubChem BioAssay AID686978 (National Center for Advancing Translational Sciences (NCATS), 2013).
In all, about 420,000 compounds went through this assay and about 64,000 (15%) were called active. Inconclusive results (about 27%) are left out. These entries were drawn from the full list. A number with no mark means an inactive call. The call rests on the fitted dose curve; in most records, active means well fitted inhibition curve with a large enough effect; inconclusive means small, poorly fitted or top-dose-only effect; inactive means flat fitted curve, though single readings scatter.

test: qHTS for Inhibitors of human tyrosyl-DNA phosphodiesterase 1 (TDP1): qHTS in cells in absence of CPT; conditions: DT40 Tdp1-/- hTDP1 cells, no CPT, ATP luminescence, 48 h; activity change, negative = growth inhibition: at 46.2 µM (top of the series); further: nearly all actives have a fitted effect of over 55% in size
Outline: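 Growth of hTDP1-complemented DT40 Tdp1-knockout cells is measured by ATP luminescence after at least 48 hr compound exposure at 37 °C, with DMSO substituting for the 20 nM CPT used in the parallel screen.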
On the % scale 0 is the no-effect control and ±100 the full control effect; potency means the concentration at half of the fitted maximal effect.

SMILES | activity change, negative = growth inhibition [%] | Potency
CC1CN(c2cc(=O)n(Cc3ccc(F)cc3)c(=O)[nH]2)CC(C)O1 (stereo not drawn) | -0.502 | –
Cc1cc(NS(=O)(=O)c2ccc(NC(=O)C(C)Oc3cccc(C)c3C)cc2)nc(C)n1 (stereo not drawn) | 1.7 | –
CCCC(C)NC(=O)C1CCN(C(=O)C2CC(=O)N(c3ccc(C)cc3)C2)CC1 (stereo not drawn) | -16.9 | –
CCc1nc2ccc(C(=O)N3CCC(O)(Cc4ccccc4)CC3)cn2c1N(C)C(=O)Cc1ccccc1 | -26.2 | –
CCC(C)N(C(=O)CSc1ncnc2c1cnn2-c1ccccc1)C1CCS(=O)(=O)C1 (stereo not drawn) | -14.9 | –
COC(=O)c1ccc(C2CC(=O)Nc3cc(OC)c(OC)cc32)cc1 (stereo not drawn) | -16.9 | –
COC(=O)Cc1ccc(N(Cc2ccccc2F)S(=O)(=O)c2ccc(Br)cc2)cc1 | – | 20.6 µM (active)
O=C(O)C1CC=CCC1C(=O)Nc1ccccc1C(=O)N1CCN(c2ccccc2)CC1 (stereo not drawn) | – | 20.6 µM (active)
CC1CCN(c2ccc3c(c2)S(=O)(=O)c2cc(C(=O)O)ccc2C3=O)CC1 | -0.649 | –
CCOc1ccc(S(=O)(=O)NCCC(=O)NNC(=O)c2ccc(F)cc2)cc1 | -2.59 | –
N#C/C=C/N1CCN(Cc2ccc3c(c2)OCO3)CC1 | -14.4 | –
CCCC(=O)N1CCC1(C)C(=O)Nc1ccc(-n2cncn2)cc1 (stereo not drawn) | -2.82 | –
CCOc1ccccc1NC(=O)C1CCCN(S(=O)(=O)c2cn(C)cn2)C1 (stereo not drawn) | -6.57 | –
Cc1ccc(SCC(=O)Nc2ncc(C)s2)cc1 | -28.1 | –
COc1ccc(NC(=O)CN2C(=O)CSC2=O)cc1 | 1.73 | –
O=C(CN1CCN(c2cccc(Cl)c2)CC1)Nc1ccc(S(=O)(=O)N2CCOCC2)cc1 | – | 8.2 µM (active)
CCn1c(CSc2nncn2-c2ccc(OC)cc2)nc2cc(S(=O)(=O)N(C)C)ccc21 | -12.7 | –
COCCCNC(=O)c1c(NC(=O)c2cc(=O)c3cc(C)c(C)cc3o2)sc2c1CCCC2 | -16.2 | –
O=C(COc1ccc(S(=O)(=O)Nc2cccc(C(F)(F)F)c2)cc1)N1CCOCC1 | -13.8 | –
CCOC(=O)[C@H](CCc1ccccc1)N[C@@H](C)C(=O)N1CC2(C[C@H]1C(=O)O)SCCS2 | -5.18 | –
COc1cccc2c(N/N=C/c3ccco3)cc(C)nc12 | 4.74 | –
Cc1ccc(C(=O)NCC(=O)OCC(=O)Nc2cccc(S(=O)(=O)N3CCCC3)c2)cc1C | 11.6 | –
O=C(COC(=O)Cc1ccc([N+](=O)[O-])cc1)NC1CCCCCC1 | 21.9 | –

SMILES | activity change, negative = growth inhibition [%] | Potency
CCN(CC(=O)Nc1cccc(S(=O)(=O)N2CCCCC2)c1)Cc1ccccc1 | – | 23.1 µM (active)
O=C(Nc1ccccc1)N1CCC(C(=O)N2CCN(Cc3ccccc3)CC2)CC1 | -18.5 | –
O=C(c1ccc2c(c1)C(=O)N(c1ccc(Cl)cc1)C2=O)N1CCN(c2ccccn2)CC1 | -13.2 | –
CCN1CCN(C(=O)CN(C)S(=O)(=O)c2ccc(OC)cc2)CC1 | 3.64 | –
Cc1cccc(NC(=O)c2cc(N3C(=O)CCC3=O)ccc2Cl)n1 | -0.716 | –
O=C(CCN1C(=O)C2CCCCC2C1=O)Nc1ccc(OC(F)F)cc1 (stereo not drawn) | -2.98 | –
CC(=O)NCC(=O)N1CCC(n2nccc2NC(=O)CCCc2ccccc2)CC1 | -7.46 | –
CC(=O)c1cc(C#N)c(N2CCCCC2)nc1C | -19.2 | –
N#CCc1ccc(NC(=O)c2ccccc2C(=O)Nc2ccc(CC#N)cc2)cc1 | -5.04 | –
C=CCNC(=S)/N=c1/ccccn1Cc1ccccc1 | – | 1.84 µM (active)
CSc1nccc(NC(=O)c2ccc(C(C)(C)C)cc2)n1 | – | 7.31 µM (active)
COc1ccc(-c2nc(N)sc2C2(O)C(=O)Nc3c(Br)cc(F)cc32)cc1OC (stereo not drawn) | -1.91 | –
O=S1(=O)CCN(Cc2ccccc2Cl)CC1 | 3.47 | –
Cc1ccc(-n2cnc3ncnc(-c4ccccc4)c32)cc1 | -16.9 | –
CC(=O)c1ccc(Cc2ncc(C(F)(F)F)cc2Cl)s1 | -26.3 | –
CCOC(=O)N1CCN(S(=O)(=O)c2ccc(Br)cc2)CC1 | 2.06 | –
O=C(O)C1C2CC2CN1C(=O)c1ccc(Cl)cc1Cl (stereo not drawn) | -14.9 | –
C/C(COc1ccccc1)=N\NC(=O)c1nnn(-c2nonc2N)c1-c1ccc(C)cc1 | -14.1 | –
O=C(N/N=C/c1ccccn1)c1ccc(S(=O)(=O)N2CCCCCC2)cc1 | -5.03 | –
O=C(Nc1cccc(F)c1)c1coc(=O)c(Br)c1 | – | 2.31 µM (active)
COc1cccc(N2C(=O)CC(N3CCc4ccccc4C3)C2=O)c1 (stereo not drawn) | 7.01 | –
Cc1ccccc1OCc1nc2c3cnn(-c4ccccc4F)c3ncn2n1 | -20.3 | –
COc1ccc(-c2c(C)nn3c(N4CCC(C(=O)N5CCCCC5)CC4)cc(C)nc23)cc1OC | -17.1 | –

SMILES | activity change, negative = growth inhibition [%] | Potency
CC(C)[C@H](NC(=O)c1ccc(F)cc1)C(=O)OCC(=O)NC(=O)c1cccn1C | -6.12 | –
O=C(NNC(=O)C1C2CCC(C2)C1C(=O)O)c1ccc(Cl)cc1 (stereo not drawn) | -5.54 | –
O=C(COC(=O)/C=C/c1ccc(Cl)cc1)NC1CCS(=O)(=O)C1 (stereo not drawn) | – | 18.4 µM (active)
O=C(NCCS(=O)(=O)N1CCN(c2ccccc2)CC1)c1ccco1 | -3.54 | –
O=C(OCC(=O)N1CCN(c2ccccc2)CC1)c1ccc([N+](=O)[O-])s1 | – | 4.61 µM (active)
CC(=O)N1CC2(C)CN(C(C)=O)CC(C)(C1)C2=O | 24.2 | –
CCOC(=O)C(Cc1ccccc1)NC(=O)CCC(=O)c1ccc(OC)cc1 (stereo not drawn) | -4.08 | –
COCCn1c(SC(C)C(=O)NC2CC2)nnc1-c1cccc(C)c1 (stereo not drawn) | -19.5 | –
COc1ccc(C(=O)Nc2cc(C)ccc2NC(=O)COc2ccccc2)cc1 | -8.06 | –
CC1(C)Oc2ccc(C(=O)N3CCOCC3)cc2N(CC(=O)Nc2ccccc2)C1=O | -9.51 | –
CCOC(=O)/C(=C\c1ccc([N+](=O)[O-])cc1)C(=O)c1cc(C(C)=O)c(Nc2ccccc2)s1 | – | 0.731 µM (active)
O=C(COc1ccc(Cl)cc1)Nc1ccc(-c2nc3cc(Cl)ccc3o2)c(O)c1 | -19 | –
Cc1cccc(N2CCN(C(=O)CCn3c(=O)c4cccn4c4cccnc43)CC2C)c1 (stereo not drawn) | – | 3.66 µM (active)
CCc1ccc(C2C(C#N)=C(N)Oc3n[nH]c(CC(=O)OC)c32)cc1 (stereo not drawn) | -4.43 | –
O=C(NC1CCCCC1)c1cc([N+](=O)[O-])ccc1N1CCOCC1 | -26.5 | –
Cc1ccc(C)c(NS(=O)(=O)c2c(C)[nH]c(C)c2C(=O)N2CCCCC2)c1 | -1.44 | –
Cc1nc2cc(NC(=O)[C@@H]3C[C@@H](Sc4ccccn4)CN3Cc3ccccc3C)ccc2s1 | -13.5 | –
O=C(c1ccc(O)cc1)c1ccc(C(=O)O)c(C(=O)O)c1 | 5.6 | –
NNC(=O)c1cnn(-c2ccccc2)c1C(F)(F)F | 13.2 | –
CC(=O)Nc1ccc(/C=N/NC(=O)c2cccs2)cc1 | 0.163 | –
Cc1ccc(CNC(=O)CCN2C(=O)[C@@H]3Cc4ccccc4CN3C2=O)cc1 | 2.46 | –
O=C(c1ccncc1)N1CCN(S(=O)(=O)c2cccc([N+](=O)[O-])c2)CC1 | 2.95 | –
